Experimental data reported in ChEMBL document CHEMBL1961873, “Compounds: GSK PKIS; Assays: Nanosyn kinase panel” (2012).

Columns and labels:
[1] = target: T1, Tyrosine-protein kinase ITK/TSK (Homo sapiens) (UniProt Q08881); details: at 1 µM;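 further: values are mean percent inhibition of ITK from the GSK PKIS screen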
T1 sequence (whole entry): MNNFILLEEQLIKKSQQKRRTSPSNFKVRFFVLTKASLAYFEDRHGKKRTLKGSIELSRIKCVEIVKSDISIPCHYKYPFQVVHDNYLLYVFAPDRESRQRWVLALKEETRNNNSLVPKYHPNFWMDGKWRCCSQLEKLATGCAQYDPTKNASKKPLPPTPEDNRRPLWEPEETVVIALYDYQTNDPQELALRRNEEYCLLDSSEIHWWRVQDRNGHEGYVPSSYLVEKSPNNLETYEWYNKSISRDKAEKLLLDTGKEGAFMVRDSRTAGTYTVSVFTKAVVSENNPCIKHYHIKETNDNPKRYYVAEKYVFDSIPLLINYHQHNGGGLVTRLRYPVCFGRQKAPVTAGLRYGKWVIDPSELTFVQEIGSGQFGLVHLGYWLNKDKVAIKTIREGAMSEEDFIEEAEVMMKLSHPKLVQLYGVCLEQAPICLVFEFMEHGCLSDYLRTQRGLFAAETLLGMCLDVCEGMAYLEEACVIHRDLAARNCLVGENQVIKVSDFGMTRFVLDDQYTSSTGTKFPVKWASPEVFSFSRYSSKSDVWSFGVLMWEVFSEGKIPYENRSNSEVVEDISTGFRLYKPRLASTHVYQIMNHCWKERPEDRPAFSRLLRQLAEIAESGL

[2] = target: Tyrosine-protein kinase JAK1 (Homo sapiens) (UniProt P23458); details: at 0.1 µM
Chain of Tyrosine-protein kinase JAK1 (Homo sapiens) (P23458 whole entry): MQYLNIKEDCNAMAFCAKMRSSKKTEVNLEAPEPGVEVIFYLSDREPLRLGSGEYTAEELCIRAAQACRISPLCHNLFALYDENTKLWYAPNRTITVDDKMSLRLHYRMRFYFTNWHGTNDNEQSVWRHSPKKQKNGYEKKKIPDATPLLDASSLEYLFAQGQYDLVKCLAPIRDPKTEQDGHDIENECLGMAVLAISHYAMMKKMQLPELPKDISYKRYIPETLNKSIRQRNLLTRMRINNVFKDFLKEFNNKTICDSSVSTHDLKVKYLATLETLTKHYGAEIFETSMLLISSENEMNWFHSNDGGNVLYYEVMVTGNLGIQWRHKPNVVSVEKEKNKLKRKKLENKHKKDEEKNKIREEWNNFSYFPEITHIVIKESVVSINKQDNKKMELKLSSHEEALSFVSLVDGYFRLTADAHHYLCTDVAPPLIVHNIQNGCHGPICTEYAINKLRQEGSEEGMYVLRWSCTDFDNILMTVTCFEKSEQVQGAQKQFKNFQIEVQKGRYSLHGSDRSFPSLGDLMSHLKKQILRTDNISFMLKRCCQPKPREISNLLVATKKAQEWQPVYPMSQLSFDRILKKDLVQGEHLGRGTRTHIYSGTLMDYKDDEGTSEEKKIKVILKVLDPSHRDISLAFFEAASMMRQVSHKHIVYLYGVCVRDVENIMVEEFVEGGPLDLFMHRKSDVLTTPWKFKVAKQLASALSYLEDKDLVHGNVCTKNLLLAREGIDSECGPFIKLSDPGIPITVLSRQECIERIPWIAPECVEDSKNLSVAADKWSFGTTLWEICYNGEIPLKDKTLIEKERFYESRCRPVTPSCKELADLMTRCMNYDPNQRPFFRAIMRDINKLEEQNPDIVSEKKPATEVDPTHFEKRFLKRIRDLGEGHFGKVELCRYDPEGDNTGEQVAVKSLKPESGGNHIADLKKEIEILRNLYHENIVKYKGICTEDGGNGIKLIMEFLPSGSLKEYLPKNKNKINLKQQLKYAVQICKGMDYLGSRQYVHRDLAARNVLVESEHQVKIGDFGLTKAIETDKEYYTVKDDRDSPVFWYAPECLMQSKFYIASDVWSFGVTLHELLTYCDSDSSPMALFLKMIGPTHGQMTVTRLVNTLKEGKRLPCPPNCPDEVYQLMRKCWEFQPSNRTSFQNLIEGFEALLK

[3] = target: Tyrosine-protein kinase JAK1 (Homo sapiens) (UniProt P23458); details: at 1 µM
[4] = target: Tyrosine-protein kinase JAK2 (Homo sapiens) (UniProt O60674); details: at 0.1 µM
[5] = target: Tyrosine-protein kinase JAK2 (Homo sapiens) (UniProt O60674); details: at 1 µM
[6] = target: T2, Tyrosine-protein kinase JAK3 (Homo sapiens) (UniProt P52333); details: at 0.1 µM
T2 sequence (whole entry): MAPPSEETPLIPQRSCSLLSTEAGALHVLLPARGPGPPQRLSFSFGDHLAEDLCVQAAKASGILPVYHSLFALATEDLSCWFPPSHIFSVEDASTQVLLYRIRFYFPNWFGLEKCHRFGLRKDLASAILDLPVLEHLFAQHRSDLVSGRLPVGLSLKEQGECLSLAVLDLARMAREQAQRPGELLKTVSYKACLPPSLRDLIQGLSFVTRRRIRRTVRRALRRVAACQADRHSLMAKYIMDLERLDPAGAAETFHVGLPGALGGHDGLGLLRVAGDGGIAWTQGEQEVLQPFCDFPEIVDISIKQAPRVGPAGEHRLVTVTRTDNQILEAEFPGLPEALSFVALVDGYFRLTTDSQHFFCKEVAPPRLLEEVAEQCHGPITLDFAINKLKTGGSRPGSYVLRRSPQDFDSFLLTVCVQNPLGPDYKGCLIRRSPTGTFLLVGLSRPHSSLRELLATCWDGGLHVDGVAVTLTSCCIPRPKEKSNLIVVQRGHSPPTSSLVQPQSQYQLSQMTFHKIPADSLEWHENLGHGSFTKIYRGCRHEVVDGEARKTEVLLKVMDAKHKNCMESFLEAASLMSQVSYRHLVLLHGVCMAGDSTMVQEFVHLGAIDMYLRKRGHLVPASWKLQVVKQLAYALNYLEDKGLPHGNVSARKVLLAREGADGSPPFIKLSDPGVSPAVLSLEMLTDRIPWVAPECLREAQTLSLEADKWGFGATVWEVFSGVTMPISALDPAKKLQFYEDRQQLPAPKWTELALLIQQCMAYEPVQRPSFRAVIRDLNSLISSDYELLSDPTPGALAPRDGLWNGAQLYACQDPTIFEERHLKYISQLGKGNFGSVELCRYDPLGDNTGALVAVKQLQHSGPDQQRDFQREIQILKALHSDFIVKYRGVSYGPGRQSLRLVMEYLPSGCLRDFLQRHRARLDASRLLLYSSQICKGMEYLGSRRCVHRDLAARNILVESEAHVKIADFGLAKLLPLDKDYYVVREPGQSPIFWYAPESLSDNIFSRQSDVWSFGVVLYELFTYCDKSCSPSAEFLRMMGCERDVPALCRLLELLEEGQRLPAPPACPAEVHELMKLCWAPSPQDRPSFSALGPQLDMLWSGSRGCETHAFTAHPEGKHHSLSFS

[7] = target: T2, Tyrosine-protein kinase JAK3 (Homo sapiens); details: at 1 µM
[8] = target: Vascular endothelial growth factor receptor 2 (Homo sapiens) (UniProt P35968); details: at 0.1 µM
Chain of Vascular endothelial growth factor receptor 2 (Homo sapiens) (P35968 whole entry): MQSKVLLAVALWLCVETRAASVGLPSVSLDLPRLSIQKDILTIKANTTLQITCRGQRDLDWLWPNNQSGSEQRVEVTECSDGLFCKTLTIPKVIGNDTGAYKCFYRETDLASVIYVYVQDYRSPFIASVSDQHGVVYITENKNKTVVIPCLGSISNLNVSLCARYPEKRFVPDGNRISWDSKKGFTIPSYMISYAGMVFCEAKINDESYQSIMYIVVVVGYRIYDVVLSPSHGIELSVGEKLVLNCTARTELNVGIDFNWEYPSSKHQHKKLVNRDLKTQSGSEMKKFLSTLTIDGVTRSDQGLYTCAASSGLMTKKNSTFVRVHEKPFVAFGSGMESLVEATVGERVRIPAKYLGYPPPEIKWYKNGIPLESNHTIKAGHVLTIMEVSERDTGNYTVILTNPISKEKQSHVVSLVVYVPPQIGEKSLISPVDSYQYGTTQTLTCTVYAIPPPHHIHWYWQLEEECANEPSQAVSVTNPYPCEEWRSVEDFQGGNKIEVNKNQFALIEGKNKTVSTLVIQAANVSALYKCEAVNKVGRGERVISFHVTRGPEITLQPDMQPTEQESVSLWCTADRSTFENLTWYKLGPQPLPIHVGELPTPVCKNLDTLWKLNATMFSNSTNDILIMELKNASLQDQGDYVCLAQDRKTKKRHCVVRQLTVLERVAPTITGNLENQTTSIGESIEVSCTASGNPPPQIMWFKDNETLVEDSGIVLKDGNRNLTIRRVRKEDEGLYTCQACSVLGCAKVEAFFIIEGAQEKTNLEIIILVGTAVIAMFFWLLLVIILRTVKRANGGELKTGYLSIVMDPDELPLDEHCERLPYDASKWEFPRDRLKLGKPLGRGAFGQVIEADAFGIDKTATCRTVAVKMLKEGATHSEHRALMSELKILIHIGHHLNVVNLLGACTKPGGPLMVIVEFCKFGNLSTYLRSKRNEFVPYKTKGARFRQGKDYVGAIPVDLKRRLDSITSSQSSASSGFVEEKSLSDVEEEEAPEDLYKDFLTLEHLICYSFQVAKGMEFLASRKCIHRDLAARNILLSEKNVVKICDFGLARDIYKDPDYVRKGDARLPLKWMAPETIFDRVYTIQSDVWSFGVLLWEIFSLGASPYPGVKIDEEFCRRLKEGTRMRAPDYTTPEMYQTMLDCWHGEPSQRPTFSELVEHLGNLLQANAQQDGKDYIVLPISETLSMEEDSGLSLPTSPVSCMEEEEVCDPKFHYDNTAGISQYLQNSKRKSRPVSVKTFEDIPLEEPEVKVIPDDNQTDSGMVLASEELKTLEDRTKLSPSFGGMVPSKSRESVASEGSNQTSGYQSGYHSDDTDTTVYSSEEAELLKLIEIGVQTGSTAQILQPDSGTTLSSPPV

[9] = target: Vascular endothelial growth factor receptor 2 (Homo sapiens) (UniProt P35968); details: at 1 µM
[10] = target: Mast/stem cell growth factor receptor Kit (Homo sapiens) (UniProt P10721); details: at 0.1 µM
Chain of Mast/stem cell growth factor receptor Kit (Homo sapiens) (P10721 whole entry): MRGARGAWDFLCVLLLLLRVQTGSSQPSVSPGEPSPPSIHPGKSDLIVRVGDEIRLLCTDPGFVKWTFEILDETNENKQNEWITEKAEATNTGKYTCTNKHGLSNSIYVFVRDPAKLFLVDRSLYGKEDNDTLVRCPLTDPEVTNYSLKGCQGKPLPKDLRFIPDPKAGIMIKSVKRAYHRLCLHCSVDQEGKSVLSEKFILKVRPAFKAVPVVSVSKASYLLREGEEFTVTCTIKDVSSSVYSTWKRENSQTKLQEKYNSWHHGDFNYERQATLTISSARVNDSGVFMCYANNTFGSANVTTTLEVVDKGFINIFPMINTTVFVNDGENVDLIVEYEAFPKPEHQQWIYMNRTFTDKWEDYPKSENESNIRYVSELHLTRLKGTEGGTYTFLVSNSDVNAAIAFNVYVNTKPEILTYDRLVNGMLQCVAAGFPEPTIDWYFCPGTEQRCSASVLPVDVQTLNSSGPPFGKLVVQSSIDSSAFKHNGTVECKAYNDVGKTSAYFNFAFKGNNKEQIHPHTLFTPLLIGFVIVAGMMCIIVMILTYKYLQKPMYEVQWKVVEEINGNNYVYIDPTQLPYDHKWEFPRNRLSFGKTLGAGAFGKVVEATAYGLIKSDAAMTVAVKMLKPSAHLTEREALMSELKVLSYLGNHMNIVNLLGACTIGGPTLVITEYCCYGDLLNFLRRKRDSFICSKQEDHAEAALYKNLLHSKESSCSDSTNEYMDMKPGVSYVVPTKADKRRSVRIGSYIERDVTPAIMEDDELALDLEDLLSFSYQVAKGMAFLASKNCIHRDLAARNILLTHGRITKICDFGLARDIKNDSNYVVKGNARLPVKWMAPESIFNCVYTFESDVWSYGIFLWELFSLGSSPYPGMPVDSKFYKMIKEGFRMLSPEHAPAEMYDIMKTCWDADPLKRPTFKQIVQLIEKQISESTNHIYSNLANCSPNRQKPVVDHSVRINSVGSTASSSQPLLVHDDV

[11] = target: Mast/stem cell growth factor receptor Kit (Homo sapiens) (UniProt P10721); details: at 1 µM
[12] = tested on: Mast/stem cell growth factor receptor Kit (Homo sapiens), P10721 [D816V]; details: at 0.1 µM
Chain of Mast/stem cell growth factor receptor Kit (Homo sapiens), P10721 [D816V] (P10721 whole entry D816V): as the sequence (P10721 whole entry) above, with D816V counted along it

[13] = tested on: Mast/stem cell growth factor receptor Kit (Homo sapiens), P10721 [D816V]; details: at 1 µM
[14] = tested on: Mast/stem cell growth factor receptor Kit (Homo sapiens), P10721 [T670I]; details: at 0.1 µM
Chain of Mast/stem cell growth factor receptor Kit (Homo sapiens), P10721 [T670I] (P10721 whole entry T670I): as the sequence (P10721 whole entry) above, with T670I counted along it

[15] = tested on: Mast/stem cell growth factor receptor Kit (Homo sapiens), P10721 [T670I]; details: at 1 µM
[16] = tested on: Mast/stem cell growth factor receptor Kit (Homo sapiens), P10721 [V560G]; details: at 0.1 µM
Chain of Mast/stem cell growth factor receptor Kit (Homo sapiens), P10721 [V560G] (P10721 whole entry V560G): as the sequence (P10721 whole entry) above, with V560G counted along it

[17] = tested on: Mast/stem cell growth factor receptor Kit (Homo sapiens), P10721 [V560G]; details: at 1 µM
[18] = target: Tyrosine-protein kinase Lck (Homo sapiens) (UniProt P06239); details: at 0.1 µM
Chain of Tyrosine-protein kinase Lck (Homo sapiens) (P06239 2-509 limits assumed): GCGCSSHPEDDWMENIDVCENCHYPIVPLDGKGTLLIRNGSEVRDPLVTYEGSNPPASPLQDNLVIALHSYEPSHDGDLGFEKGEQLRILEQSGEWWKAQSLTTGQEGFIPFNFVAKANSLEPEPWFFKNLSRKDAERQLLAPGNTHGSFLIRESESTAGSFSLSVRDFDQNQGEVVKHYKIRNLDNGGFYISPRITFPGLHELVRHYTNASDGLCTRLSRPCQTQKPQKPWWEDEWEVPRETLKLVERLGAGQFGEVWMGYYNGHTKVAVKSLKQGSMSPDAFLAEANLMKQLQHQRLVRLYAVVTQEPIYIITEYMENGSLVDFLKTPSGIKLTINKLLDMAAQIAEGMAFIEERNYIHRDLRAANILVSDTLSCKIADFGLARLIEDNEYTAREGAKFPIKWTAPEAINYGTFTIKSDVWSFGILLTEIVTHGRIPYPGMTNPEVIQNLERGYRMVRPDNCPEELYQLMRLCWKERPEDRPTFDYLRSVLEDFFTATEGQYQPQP

[19] = target: Tyrosine-protein kinase Lck (Homo sapiens) (UniProt P06239); details: at 1 µM
[20] = target: Leukocyte tyrosine kinase receptor (Homo sapiens) (UniProt P29376); details: at 0.1 µM
Chain of Leukocyte tyrosine kinase receptor (Homo sapiens) (P29376 whole entry): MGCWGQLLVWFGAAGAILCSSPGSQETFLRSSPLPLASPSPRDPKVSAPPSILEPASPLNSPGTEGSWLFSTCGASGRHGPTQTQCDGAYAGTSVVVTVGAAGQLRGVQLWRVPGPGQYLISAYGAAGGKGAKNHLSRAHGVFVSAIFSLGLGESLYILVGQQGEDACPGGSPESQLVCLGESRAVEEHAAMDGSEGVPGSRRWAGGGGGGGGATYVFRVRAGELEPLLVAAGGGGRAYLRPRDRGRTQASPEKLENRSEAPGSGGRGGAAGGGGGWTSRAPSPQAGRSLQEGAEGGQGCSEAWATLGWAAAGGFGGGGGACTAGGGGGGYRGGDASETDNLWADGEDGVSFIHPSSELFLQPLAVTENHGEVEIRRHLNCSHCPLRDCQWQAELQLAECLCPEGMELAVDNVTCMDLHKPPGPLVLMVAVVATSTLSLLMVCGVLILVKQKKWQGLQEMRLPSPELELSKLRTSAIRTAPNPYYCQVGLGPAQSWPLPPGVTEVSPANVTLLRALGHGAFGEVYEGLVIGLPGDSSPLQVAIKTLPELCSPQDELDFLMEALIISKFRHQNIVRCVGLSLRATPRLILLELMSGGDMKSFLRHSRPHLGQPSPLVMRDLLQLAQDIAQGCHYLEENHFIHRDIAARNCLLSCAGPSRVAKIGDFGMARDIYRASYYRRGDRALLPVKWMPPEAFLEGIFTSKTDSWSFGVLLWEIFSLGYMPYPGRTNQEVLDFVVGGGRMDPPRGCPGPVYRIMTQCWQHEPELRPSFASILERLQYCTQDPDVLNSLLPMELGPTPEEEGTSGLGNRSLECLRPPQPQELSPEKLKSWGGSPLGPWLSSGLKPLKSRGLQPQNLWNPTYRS

| Compound | inhibition [1] | inhibition [2] | inhibition [3] | inhibition [4] | inhibition [5] | inhibition [6] | inhibition [7] | inhibition [8] | inhibition [9] | inhibition [10] | inhibition [11] | inhibition [12] | inhibition [13] | inhibition [14] | inhibition [15] | inhibition [16] | inhibition [17] | inhibition [18] | inhibition [19] | inhibition [20] |
| --- | --- | --- | --- | --- | --- | --- | --- | --- | --- | --- | --- | --- | --- | --- | --- | --- | --- | --- | --- | --- |
| CNC(=O)c1cc(-c2ccc(F)cc2)cc(-c2ccc(S(=O)(=O)N3CCCC3)cc2)c1N | 0.87% | 0.17% | 1.74% | 1.75% | 3.18% | -1.74% | -0.38% | 1.67% | 6.2% | 3.86% | 3.53% | 3.32% | 1.27% | 3.02% | 1.68% | -2.57% | 1.97% | 2.58% | 2.91% | 2.81% |
| CCN1CCC(CC(=O)Nc2n[nH]c3nnc(-c4cccc(F)c4F)cc23)CC1 | 1.3% | 3.38% | 4.71% | 0.88% | 0.1% | -2.12% | 1.45% | 0.77% | 4.46% | 0.04% | 0.38% | 0.53% | 0.47% | 0.27% | 1.83% | 1.48% | -0.83% | 2.01% | 6.17% | 2.06% |
| [O-][S+]1CCN(Cc2ccc(-c3ccc4ncnc(Nc5ccc(OCc6cccc(F)c6)c(Cl)c5)c4c3)o2)CC1 | 2.41% | 6.24% | 9.08% | 1.51% | 1.04% | -1.66% | -0.12% | 5.24% | 7.82% | 4.47% | 10.1% | 6.9% | 3.81% | 2.75% | 5.16% | -2.67% | -0.28% | 2.85% | 8.2% | 7.04% |
| COc1cc(N2CCN(C(C)C)CC2)ccc1Nc1nc(Nc2ccc(F)cc2C(N)=O)c2cc[nH]c2n1 | 5.47% | 3.68% | 2.03% | 2.05% | 2.59% | 0.12% | 11.6% | 4.96% | 15.3% | -0.57% | 4.94% | -1.16% | 2.56% | -2.37% | -1.31% | -1.89% | -1.36% | 2.34% | 4.79% | 93.5% |
| CC1=C(C(=O)Nc2cc(Cl)c3[nH]ncc3c2)C(c2ccc(C(F)(F)F)cc2)CC(=O)N1 (stereo not given) | 2.35% | 9.58% | 51.5% | 2.99% | 29.2% | 2.49% | 42.3% | 4.67% | 6.91% | 4.2% | 0.36% | 4.84% | 6.4% | 2.93% | 4.07% | -1.27% | -0.62% | 4.9% | 27.1% | 2.35% |
| Fc1ccc(-c2nn3ccccc3c2-c2ccncc2)cc1 | 1.56% | 0.87% | -0.62% | 0.36% | 1.23% | -0.48% | 0.18% | 3.84% | 9.61% | 1.23% | 12.1% | -1.36% | -0.05% | -0.12% | 1.47% | -1.06% | 1.71% | 1.24% | 5.7% | 1.27% |
| N#Cc1c(NC(=O)c2ccc(F)cc2)sc2c1CCCC2 | 0.63% | 1.63% | 6.11% | -0.41% | 0.9% | 0.53% | 2.52% | 4.31% | 6.96% | 6.24% | 5.86% | -0.47% | 2.78% | -0.92% | 1.72% | -0.83% | 0.9% | 0.7% | 0.45% | 1.24% |
| CCn1c(-c2nonc2N)nc2c(C#CC(C)(C)O)ncc(OC3CCNCC3)c21 | 2.09% | 3.54% | 3.51% | 1.5% | 2.39% | -2.24% | -1.24% | 27.1% | 76.1% | 2.24% | 3.87% | 4.97% | 6.05% | 1.16% | -0.54% | -0.47% | 0.39% | 2.33% | 4.05% | 1.83% |
| O=S(=O)(CCNCc1ccc(-c2ccc3ncnc(Nc4ccc(OCc5cccc(F)c5)c(Cl)c4)c3c2)o1)c1ccccc1 | 2.79% | 3.16% | 5.23% | 1.04% | 1.11% | -3.52% | -1.28% | 5.96% | 8.62% | 6.8% | 9.57% | 3.44% | 6.21% | 3.42% | 5.36% | 0.27% | -1.16% | 3.99% | 8.49% | 5.14% |
| CC(C)(CO)CNC(=O)c1ccc2c(c1)/C(=N/Nc1ccc(S(N)(=O)=O)cc1)C(=O)N2 | 1.2% | 1.29% | 2.13% | -1.03% | 1.02% | -0.67% | 13.5% | 9.03% | 56% | -4.53% | 6.13% | -0.32% | 9.15% | -1.23% | -1.94% | -0.35% | 1.1% | 0.12% | 3.08% | -1.7% |
| COc1cc(Nc2nccc(Nc3ccc4c(C)n[nH]c4c3)n2)cc(OC)c1OC | 7.07% | 17.8% | 66.5% | 35.6% | 72.5% | 1.48% | 27.8% | 74.9% | 72.5% | 77.3% | 95.8% | 10.8% | 58.7% | 4.19% | 43.3% | 13.1% | 57.9% | 34.4% | 82.4% | 2.14% |
| COc1ccc2c(-c3ccnc(Nc4cccc(OC(F)(F)F)c4)n3)cnn2n1 | 2.38% | 4.66% | 13% | 1.65% | 10.9% | -0.93% | 2.75% | 6.22% | 14.8% | 10.7% | 45.9% | 7.04% | 6.99% | 2.93% | 11.2% | -0.57% | 5.63% | 1.54% | 5.72% | 3.12% |
